{"source": "ChEMBL document CHEMBL1157539", "about": "“Thousands of chemical starting points for antimalarial lead identification” (Nature, 2010)"}
{"tested_on": "HepG2", "assay": "GSK_TCMDC: Percent inhibition of human HepG2 cell line. Test compounds present at 10uM.", "type": "functional", "units": {"Inhibition": "%"}}
{"molecule": "O=C(Nc1cccc(-c2cccc(-c3nc4cc(F)ccc4[nH]3)c2)c1)c1c[nH]cn1", "Inhibition": 13}
{"molecule": "O=C(Nc1ccc(Oc2ccccc2)cc1)N(Cc1ccc(-c2cccc(CN3CCNCC3)c2)cc1)C1CCN(Cc2ccccc2)CC1.O=C(O)C(F)(F)F", "Inhibition": 10}
{"molecule": "CC1(C)NC(N)=NC(=N)N1OCOc1ccc(Cl)cc1.Cl", "Inhibition": 68}
{"molecule": "CC(C)Nc1nc(NC2CCCCC2)nc(N2CCCCCCC2)n1", "Inhibition": 13}
{"molecule": "Cl.Nc1c(C(=O)NCCCCN2CCN(c3nsc4ccccc34)CC2)sc2ccccc12", "Inhibition": 26}
{"molecule": "COc1ccc2nccc([C@@H](O)CN3CCC(NCc4ccc5c(c4)NC(=O)C(C)(C)O5)CC3)c2c1.O=C(O)C(=O)O", "Inhibition": 6}
{"molecule": "O=S(=O)(Nc1cccc(CCN2CCCCC2CCN2CCCC2)c1)c1cccc2ccccc12", "note": "(centres undefined)", "Inhibition": 23}
{"molecule": "COC(=O)c1cc(OC2CCOC2=O)cc2c1OC(C)(C)O2", "note": "(centres undefined)", "Inhibition": 6}
{"molecule": "CC1CCN(CC[C@H]2CCCN2S(=O)(=O)c2cccc(NC(=O)c3cc4ccccc4s3)c2)CC1", "Inhibition": 28}
{"molecule": "COc1ccc(C(=O)N2CCc3cc4nccc(N5CCN6CCC[C@H]6C5)c4cc32)cc1", "Inhibition": 1}
{"molecule": "CN1CCCN(c2ccnc3cc4c(cc23)N(C(=O)c2ccc(Cl)cc2Cl)CC4)CC1.Cl", "Inhibition": 6}
{"molecule": "CCCCCCCN1CC[C@@H](C[C@H](N)Cc2ccnc3ccc(OC)cc23)[C@@H](CC)C1.O=C(O)C(=O)O", "Inhibition": 33}
{"molecule": "Cc1ccc(CCNCC(O)c2cccc(C(F)(F)F)c2)cc1.Cl", "note": "(centres undefined)", "Inhibition": 0}
{"molecule": "CCN(CC)c1nc(Nc2cc(C)ccc2C)nc(Nc2ccccc2O)n1", "Inhibition": 0}
